Results as given in PubChem BioAssay (NCATS).
Inconclusive results are not listed. Calls of active or inactive are those of the source. The call rests on the fitted dose curve; in most records, active means well fitted cell-killing curve with a large enough effect; inconclusive means small, poorly fitted or top-dose-only effect, or effect the other way; inactive means flat fitted curve, though single readings scatter.

Key:
Experiment in all cases: Primary qHTS to identify gynecologic anti-cancer compounds using libraries of approved drugs and bioactive compounds (AID 1345084); further: nearly all actives have a fitted effect of over 55% in size
[1] = system: Es-2; details: Gynecologic cancer cell panel viability, ATPlite luminescence, 48 h; series mostly up to 57.5 µM
Method in brief: (§1)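 ATP-based viability (ATPlite), 1,000 cells/well, 16 h pre-incubation, 48 h compound at 37 C, 5% CO2, 15 min RT before read.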

[2] = system: HeLa; details: Gynecologic cancer cell panel viability, ATPlite luminescence, 48 h; series mostly up to 57.5 µM
Method in brief: as §1

[3] = system: Hek293T; details: Gynecologic cancer cell panel viability, ATPlite luminescence, 48 h, control line for the selectivity index; series mostly up to 57.5 µM
Method in brief: as §1

[4] = system: JEG-3; details: Gynecologic cancer cell panel viability, ATPlite luminescence, 48 h; series mostly up to 57.5 µM
Method in brief: as §1

[5] = system: OV90; details: Gynecologic cancer cell panel viability, ATPlite luminescence, 48 h; series mostly up to 57.5 µM
Method in brief: as §1

[6] = system: PA-1; details: Gynecologic cancer cell panel viability, ATPlite luminescence, 48 h; series mostly up to 57.5 µM
Method in brief: as §1

[7] = system: SKOV3; details: Gynecologic cancer cell panel viability, ATPlite luminescence, 48 h; series mostly up to 57.5 µM
Method in brief: as §1

[8] = system: Tov-21-G; details: Gynecologic cancer cell panel viability, ATPlite luminescence, 48 h; series mostly up to 57.5 µM
Method in brief: as §1

[9] = system: Tov112D; details: Gynecologic cancer cell panel viability, ATPlite luminescence, 48 h; series mostly up to 57.5 µM
Method in brief: as §1
On the % scale 0 is the no-effect control and ±100 the full control effect.

O=C(O)c1cc(O)c2cccc(O)c2c1O[C@@H]1O[C@H](CO)[C@@H](O)[C@H](O)[C@H]1O
inactive: Potency [1] | Potency [2] | Potency [3] | Potency [4] | Potency [5] | Potency [6] | Potency [7] | Potency [8] | Potency [9]

CC1=CC(=O)C2C(C)(C)CCCC2(C)C12CCC1(COC(=O)C1)O2 (stereo not given)
inactive: Potency [1] | Potency [2] | Potency [3] | Potency [4] | Potency [5] | Potency [6] | Potency [7] | Potency [8] | Potency [9]

N#CCc1ccc(O)cc1O[C@@H]1O[C@H](CO)[C@@H](O)[C@H](O)[C@H]1O
inactive: Potency [1] | Potency [2] | Potency [3] | Potency [4] | Potency [5] | Potency [6] | Potency [7] | Potency [8] | Potency [9]

C=CC(C)(CC/C=C(\C)CC/C=C(\C)CC(O)/C=C(\C)C(=O)O)O[C@@H]1O[C@H](CO)[C@@H](O)[C@H](O)[C@H]1O[C@@H]1O[C@H](CO)[C@@H](O)[C@H](O)[C@H]1O (stereo not given in full)
inactive: Potency [1] | Potency [2] | Potency [3] | Potency [4] | Potency [5] | Potency [6] | Potency [7] | Potency [8] | Potency [9]

C=C[C@H]1[C@H](O[C@@H]2O[C@H](CO)[C@@H](O)[C@H](O)[C@H]2O)OC=C2C(=O)OCC[C@]21O
inactive: Potency [1] | Potency [2] | Potency [3] | Potency [4] | Potency [5] | Potency [6] | Potency [7] | Potency [8] | Potency [9]

C[C@@H]1O[C@@H](O[C@H]2[C@H](OC(=O)[C@]34CCC(C)(C)C[C@H]3C3=CCC5[C@@]6(C)CC[C@H](O[C@@H]7O[C@H](CO[C@@H]8OC[C@H](O)[C@H](O)[C@H]8O)[C@@H](O)[C@H](O)[C@H]7O)C(C)(C)C6CC[C@@]5(C)[C@]3(C)C[C@H]4O)OC[C@@H](O)[C@@H]2O)[C@H](O)[C@H](O)[C@H]1O[C@@H]1OC[C@H](O)[C@H](O[C@@H]2OC[C@@H](O)[C@H](O)[C@H]2O)[C@H]1O (stereo not given in full)
inactive: activity change, negative = cytotoxicity [1] -2.02% [at 6.55 µM] | activity change, negative = cytotoxicity [2] 18.3% [at 6.55 µM] | activity change, negative = cytotoxicity [3] -6.63% [at 6.55 µM] | activity change, negative = cytotoxicity [4] -1.75% [at 6.55 µM] | activity change, negative = cytotoxicity [5] -10.8% [at 6.55 µM] | activity change, negative = cytotoxicity [6] 1.4% [at 6.55 µM] | activity change, negative = cytotoxicity [7] 14.1% [at 6.55 µM] | activity change, negative = cytotoxicity [8] -9.88% [at 6.55 µM] | activity change, negative = cytotoxicity [9] 9.32% [at 6.55 µM]

C[C@@H]1O[C@@H](O[C@H]2[C@H](OC(=O)C34CCC(C)(C)CC3C3=CCC5C6(C)CC(O)C(O[C@@H]7O[C@H](CO)[C@@H](O)[C@H](O)[C@H]7O)C(C)(C(=O)O)C6CCC5(C)C3(CO)CC4)O[C@H](C)[C@H](O)[C@@H]2O)[C@H](O)[C@H](O)[C@H]1O[C@@H]1OC[C@@H](O)[C@H](O)[C@H]1O (stereo not given in full)
inactive: activity change, negative = cytotoxicity [1] 0.101% [at 11.6 µM] | activity change, negative = cytotoxicity [2] 10.9% [at 11.6 µM] | activity change, negative = cytotoxicity [3] 7.78% [at 11.6 µM] | activity change, negative = cytotoxicity [4] 4.58% [at 11.6 µM] | activity change, negative = cytotoxicity [5] 3.81% [at 11.6 µM] | activity change, negative = cytotoxicity [6] 8.42% [at 11.6 µM] | activity change, negative = cytotoxicity [7] 7.96% [at 11.6 µM] | activity change, negative = cytotoxicity [8] 2.58% [at 11.6 µM] | activity change, negative = cytotoxicity [9] 2.79% [at 11.6 µM]

COC(=O)c1ccc(O[C@@H]2O[C@H](CO)[C@@H](O)[C@H](O)[C@H]2O)c(OC)c1
inactive: Potency [1] | Potency [2] | Potency [3] | Potency [4] | Potency [5] | Potency [6] | Potency [7] | Potency [8] | Potency [9]

c1nc(NC2CCCCCC2)c2cc(CNC[C@H]3CCCO3)sc2n1
inactive: Potency [1] | Potency [2] | Potency [3] | Potency [4] | Potency [5] | Potency [6] | Potency [7] | Potency [8] | Potency [9]

CC(C)CC1(C(=O)OCc2ccc(O[C@@H]3O[C@H](CO)[C@@H](O)[C@H](O)[C@H]3O)cc2)CC(=O)OC(C(=O)O)CC(=O)OCC2OC(O1)C(OC(=O)/C=C/c1ccc(O)cc1)C(O)C2O (stereo not given in full)
inactive: activity change, negative = cytotoxicity [1] 11.3% [at 11.6 µM] | activity change, negative = cytotoxicity [2] 0% [at 11.6 µM] | activity change, negative = cytotoxicity [3] 5.47% [at 11.6 µM] | activity change, negative = cytotoxicity [4] 1.44% [at 11.6 µM] | activity change, negative = cytotoxicity [5] -14.4% [at 11.6 µM] | activity change, negative = cytotoxicity [6] -8.97% [at 11.6 µM] | activity change, negative = cytotoxicity [7] -14.9% [at 11.6 µM] | activity change, negative = cytotoxicity [8] -1.82% [at 11.6 µM] | activity change, negative = cytotoxicity [9] 0.377% [at 11.6 µM]

C[C@@H]1C[C@H](O)/C=C/[C@H](O)[C@@H](O)CC(=O)O1
inactive: Potency [1] | Potency [2] | Potency [3] | Potency [4] | Potency [5] | Potency [6] | Potency [7] | Potency [8] | Potency [9]

CCOC(=O)Nc1nc2ccccc2[nH]1
inactive: Potency [1] | Potency [2] | Potency [3] | Potency [4] | Potency [5] | Potency [6] | Potency [7] | Potency [8] | Potency [9]

C=C1CCC(OC(C)=O)C2(C)CC3(O)OC(=O)C(C)=C3CC12 (stereo not given)
inactive: Potency [1] | Potency [2] | Potency [3] | Potency [4] | Potency [5] | Potency [6] | Potency [7] | Potency [8] | Potency [9]

CC1CCC(=O)CC(O)C(O)CC(=O)O1 (stereo not given)
inactive: Potency [1] | Potency [2] | Potency [3] | Potency [4] | Potency [5] | Potency [6] | Potency [7] | Potency [8] | Potency [9]

CC[C@H](C)/C=C(C)/C=C/C(=O)Cc1cc(O)c(C)c(O)c1C=O
inactive: Potency [1] | Potency [2] | Potency [3] | Potency [4] | Potency [5] | Potency [6] | Potency [7] | Potency [8] | Potency [9]
